# Cruzain Triton: inhibitors of Trypanosoma cruzi cruzain with detergent. P25779. 200,000 compounds, 0.43% hits. Potency, µM, for the others: max response, negative = inhibition, hits mostly inhibitors. purified cruzain, Z-FR-AMC fluorescence, 0.01% Triton;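 also: plate controls were neutral wells for no effect and buffer without enzyme for full effect; nearly all actives have a fitted effect of over 40% in size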
# Target sequence (P25779 123-467 limits assumed): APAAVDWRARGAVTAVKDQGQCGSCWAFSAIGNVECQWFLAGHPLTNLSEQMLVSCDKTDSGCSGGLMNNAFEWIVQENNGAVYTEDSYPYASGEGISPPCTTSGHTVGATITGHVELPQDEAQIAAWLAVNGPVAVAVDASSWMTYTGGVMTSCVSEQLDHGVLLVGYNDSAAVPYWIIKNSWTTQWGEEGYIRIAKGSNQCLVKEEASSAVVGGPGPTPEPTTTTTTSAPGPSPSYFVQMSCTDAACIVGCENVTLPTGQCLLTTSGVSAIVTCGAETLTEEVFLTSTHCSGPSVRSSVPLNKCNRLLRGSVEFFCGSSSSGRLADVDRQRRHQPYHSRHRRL
#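 Read-out: AMC fluorescence (360 nm excitation, 450 nm emission), four reads over 2 min, first-to-third difference used. Conditions: cruzain 1.5 nM, Z-FR-AMC 2 uM, pH 5.5 acetate, 5 mM DTT, 0.01% Triton X-100.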
# Cruzain inh noDet: blocks cruzain activity in detergent-free assay; P25779; Potency, µM, without a hit: max response, negative = inhibition, actives largely listed as inhibitors; AID 1476; 200,000 compounds, 2.3% hits; purified cruzain, Z-FR-AMC fluorescence, no detergent;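 also: plate controls were enzyme without inhibitor for no effect and buffer without enzyme for full effect; nearly all actives have a fitted effect of over 40% in size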
#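 Detergent-free condition (0.00005% Triton X-100) in acetate buffer pH 5.5 with DTT. 1.5 nM enzyme and compound were pre-mixed 15 min, then 2 uM Z-FR-AMC substrate added; reaction progress from fluorescence change between first and third reads (60 s).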
# Active calls of the source: *; ? = inconclusive; . = no result given; ! = not confirmed by another sample. Most compounds without a hit are left out; they make up all but 2.5% or so of the library. Calls follow the shape of the dose curve; as a rule, active = well fitted curve in the direction sought with a large enough effect; inconclusive = small, poorly fitted or top-dose-only effect, or another doubt; inactive = no such curve, though single readings can be large; an effect the other way counts as inactive or inconclusive. Potency is read from the fitted curve at half-maximal effect.
SMILES,Cruzain Triton,Cruzain inh noDet
Cc1ccc(NC(=O)N2CCc3cc(S(=O)(=O)N4CCC(C)CC4)ccc32)cc1,5%,3%
CCc1nc2sc3ccccc3c(=O)c2c(=O)n1Cc1ccco1,-14%,-28%
CCN1C(=O)c2ccccc2Sc2ccc(NC(=O)Nc3ccc(C(C)=O)cc3)cc21,-5%,20%
CC1(C)c2ssc(=S)c2-c2ccccc2N1C(=O)c1ccco1,-4%,?
COc1ccc(OC)c(-c2cn(S(=O)(=O)c3ccccc3)nc2N)c1,-14%,-1%
CCCCc1oc2ccccc2c1C(=O)c1cc(I)c(OCCN(CC)CC)c(I)c1,13µM*!,.
O=C(Nc1nc2ccc(S(=O)(=O)N3CCCC3)cc2s1)c1ccc(F)cc1,0%,-5%
Nc1ccc(-c2nc3ccc(C(=O)O)cc3s2)cc1,25µM*,?
COc1ccc2cc3cc(C(=O)NCCN4CCN(Cc5ccccc5)CC4)oc3nc2c1,?,-30%
O=C1OCCN1C(=O)[C@H]1[C@H](c2ccc([N+](=O)[O-])cc2)C(c2cccc(Cl)c2)=NN1c1ccccc1,0%,11µM*
S=C(c1ccc(-c2cccc(Cl)c2)o1)N1CCOCC1,-25%,-14%
CCCCCCCC(=O)Cl,5%,-3%
CN(C)C1(CNC(=O)COc2ccc(C(C)(C)C)cc2)CCCCC1,0%,2%
COC(=O)c1c(NC(=O)COc2ccccc2Cl)sc2c1CCC(C(C)(C)C)C2 (configuration not stated),3%,-7%
O=C(O)c1c(Cl)c(Cl)c(Cl)c(Cl)c1C(=O)Nc1ccc2cn[nH]c2c1,2%,-9%
CCN(CC)CCCNc1oc(/C=C/c2ccc(OC)c(OC)c2)nc1C#N,-13%,?
CCOC(=O)c1c(NC(=S)Nc2ccccc2)sc2c1CCCCC2,-5%,-15%
Cc1ccc(-c2nnc(SCC(=O)Nc3ccc4c(c3)oc3ccccc34)n2C)c(Cl)c1,-4%,?
O=C(Nc1ccc(Cl)cc1C(=O)c1ccccc1)c1ccccc1,1%,-17%
Cc1ccc(C2C3=C(CCCC3=O)Nc3[nH]c(=S)[nH]c(=O)c32)cc1 (configuration not stated),-20%,-26%
CN1CCN(C2=C(Cl)C(=O)N(c3cccc(Cl)c3)C2=O)CC1,-26%,?
CC1CCN(C(c2ccc(F)cc2)c2sc3nc(-c4ccco4)nn3c2O)CC1 (configuration not stated),-4%,-1%
CC(=O)Nc1ccccc1OCc1cc(=O)n2c3c(sc2n1)CCCC3,-1%,3%
CCN(CC)c1ccc(C(=O)OCC(=O)Nc2cc3oc4ccccc4c3cc2OC)cc1,-17%,13µM*
O=C(CSc1nc(-c2ccccc2)nc2c1Cc1ccccc1O2)Nc1ccccc1,9%,25µM*
SMILES,Cruzain Triton,Cruzain inh noDet
Cc1ccc2nc(-c3ccc(NC(=O)CSc4ccccc4)cc3)[nH]c2c1,10µM*,?
Cc1ccc(C)c(OCCn2cc(/C=C(\C#N)C(=O)NCc3ccco3)c3ccccc32)c1,-4%,?
CCN1C(=O)c2ccccc2Sc2ccc(NC(=O)Nc3ccc(Br)c(C)c3)cc21,-2%,7.9µM*
CCC(C)NC(=O)COC(=O)c1oc2ccccc2c1CSc1ccc(Cl)cc1 (configuration not stated),-3%,25µM*
O=C(COC(=O)/C=C/c1ccc2c(c1)OCO2)Nc1ccc(S(=O)(=O)N2CCCC2)cc1,-9%,32µM*
CSc1nc2ccccc2cc1/C=C(\C#N)c1ccccc1,-10%,-2%
COc1cccc(CCNC(=O)c2cnc3sc(N4CCCCCC4)nn3c2=O)c1,-1%,14%
O=C(N/N=C/c1ccc(OCCCF)cc1)c1cc(OCC(F)(F)F)ccc1OCC(F)(F)F,0%,25µM*
Cc1ccccc1CSc1nnc(NC(=O)C2COc3ccccc3O2)s1 (configuration not stated),-4%,?
CC(=O)Nc1ccc(NC(=O)c2ccc3c(c2)CCN3S(=O)(=O)c2ccc(C)cc2)cc1,0%,12%
CC(C)c1ccc(C(=O)Nc2ccc(-c3nc4ccccc4s3)c(Cl)c2)cc1,-2%,-4%
Cc1[nH]c2c(Cl)cccc2c1CCN,5%,5%
COc1ccc(CC(=O)Nc2cc3oc4ccccc4c3cc2OC)cc1,-5%,12%
CC(C)N(C#N)c1nc(N2CCOCC2)nc(N2CCOCC2)n1,2%,-5%
CCOC(=O)Nc1ccc2c(CN3CCN(S(=O)(=O)c4ccccc4)CC3)cc(=O)oc2c1,-1%,13µM*
C=CCn1c(=O)c2ccccc2n2c(SCC(=O)NCCc3ccccc3)nnc12,0%,-9%
O=C(Cn1c(=O)oc2cc(S(=O)(=O)N3CCCC3)ccc21)NC1CCCc2ccccc21 (configuration not stated),-11%,25µM*
CCOC(=O)c1c(-c2ccccc2)oc2ccc(NS(=O)(=O)c3ccccc3)cc12,-7%,-26%
COc1cc(Nc2nc(SCc3ccccc3Cl)nc3ccccc23)cc(OC)c1,1%,16µM*
CCS(=O)(=O)N1CCCC(C(=O)NCCOC)C1 (configuration not stated),1%,-12%
Clc1ccc2oc(-c3cccnc3NCc3ccccc3)nc2c1,-14%,-6%
CCc1ccc(Oc2coc3cc(OCC(=O)Nc4cc(C)ccc4C)ccc3c2=O)cc1,2%,25µM*
Cc1cc(=O)oc2c(CN(C)Cc3ccccc3)c(O)ccc12,20µM*,?
CCN(C(=O)c1cccn(Cc2cccc(Cl)c2)c1=O)c1ccccc1,-1%,3%
Cc1noc(NC(=O)Nc2ccccc2F)c1C#N,3%,4%
SMILES,Cruzain Triton,Cruzain inh noDet
COc1ccccc1-c1cc2nc(C)c(CCC(=O)NCc3cccc(Cl)c3)c(C)n2n1,-9%,?
Nc1ncc(S(=O)(=O)NCc2cccc(Cl)c2)cn1,0%,2%
COc1cc2c(cc1NC(=O)COC(=O)[C@@H](NC(=O)c1ccccc1)C(C)C)oc1ccccc12,-9%,32µM*
CN1CCN(S(=O)(=O)c2cccc(C(=O)Nc3sc4c(c3C(N)=O)CCCC4)c2)CC1,?,13µM*
O=C(COC(=O)c1ccc(Sc2ccccc2)c([N+](=O)[O-])c1)NC1CCCc2ccccc21 (configuration not stated),2%,13µM*
Nc1c(C(=O)c2ccccc2)sc(Nc2ccccc2)c1S(=O)(=O)c1ccccc1,-2%,7.9µM*
COc1ccc(CCNC(=O)CSc2nc(-c3ccc(F)cc3)cc(C(F)(F)F)n2)cc1OC,-1%,1%
Cc1ccc(C(=O)CC(=O)COc2ccc(Cl)cc2C)cc1,-4%,11%
O=C(N/N=C/c1c[nH]c2ccccc12)c1cc(-c2ccc(-c3ccccc3)cc2)n[nH]1,-6%,7.9µM*
Cc1cccc(NC(=O)/C(C#N)=C/c2cn(CC(=O)NCc3ccco3)c3ccccc23)c1,-3%,10µM*
CCOC(=O)c1ccc(NS(=O)(=O)c2ccc3[nH]c4c(c3c2)CCCCC4)cc1,-4%,?
CCN1CCCC1Cn1cnc2c([nH]c3ccc(C)cc32)c1=O (configuration not stated),-8%,-18%
Cc1cc(C)cc(-c2cc3c(c(-c4c(O)c(-c5cc(C)cc(C)c5)cc5c4CCCC5)c2O)CCCC3)c1,1%,16µM*
COc1ccccc1OCCn1c(COc2cc(C)ccc2C)nc2ccccc21,-7%,-1%

# Compound activity from PubChem.
